{"source": "PubChem BioAssay (NCATS)", "key": {"[1]": {"molecular_target": "N-terminal Xaa-Pro-Lys N-methyltransferase 1 (Homo sapiens) (UniProt Q9BV86)", "sequence (Q9BV86 whole entry, looked up)": "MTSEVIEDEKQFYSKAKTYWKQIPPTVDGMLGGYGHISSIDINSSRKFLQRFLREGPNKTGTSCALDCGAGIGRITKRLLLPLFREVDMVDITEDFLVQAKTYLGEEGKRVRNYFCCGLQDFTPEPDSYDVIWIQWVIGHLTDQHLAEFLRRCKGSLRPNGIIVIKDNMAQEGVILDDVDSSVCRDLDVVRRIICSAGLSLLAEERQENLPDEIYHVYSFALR", "test": "Confirmatory qHTS for Inhibitors of N-terminal methyltransferase 1 (NTMT1): MTaseGlo Assay (AID 1645874); further: nearly all actives have a fitted effect of over 65% in size; further: potency means the concentration at half of the fitted maximal effect", "summary_of_the_method": "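Compounds are incubated with 125 nM NTMT1 and 100 uM SAM for 15 min before the SPKRIA peptide (1 uM) starts a 30 min room-temperature methylation. SAH is measured by coupled luciferase luminescence and curves fitted to a Hill equation.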"}, "[2]": {"test": "Primary qHTS for inhibitors of nuclear receptor binding SET domain protein 2 (NSD2) in an isogenic RCH-ACV NSD2 p.E1099K mutant (9B) (AID 1645876); further: nearly all actives have a fitted effect of over 70% in size; further: potency means the concentration at half of the fitted maximal effect"}, "[3]": {"test": "Primary qHTS for inhibitors of nuclear receptor binding SET domain protein 2 (NSD2) in an RCH-ACV wild type WT cells (2C) (AID 1645877); further: nearly all actives have a fitted effect of over 70% in size; further: potency means the concentration at half of the fitted maximal effect"}, "[4]": {"molecular_target": "Glutathione peroxidase 1 (Homo sapiens) (UniProt P07203)", "sequence (P07203 whole entry, looked up)": "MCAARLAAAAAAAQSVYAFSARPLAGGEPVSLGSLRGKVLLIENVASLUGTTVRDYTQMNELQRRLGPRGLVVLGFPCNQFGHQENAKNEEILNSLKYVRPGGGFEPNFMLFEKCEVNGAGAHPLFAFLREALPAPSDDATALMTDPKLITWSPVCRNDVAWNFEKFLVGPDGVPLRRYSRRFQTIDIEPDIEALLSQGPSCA", "test": "Primary qHTS Assay for Inhibitors of Recombinant Selenoprotein Glutathione Peroxidase 1 (GPX1) (AID 1845191); further: nearly all actives have a fitted effect of over 65% in size", "summary_of_the_method": "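GR-coupled assay: compounds preincubated 30 min at room temperature with GPX1, then reaction started with CHP; final 10 nM GPX1, 1 mM GSH, 0.5 mM CHP, 0.5 mM NADPH, 100 nM GR, 0.01% BSA, pH 7.5 Tris buffer. NADPH fluorescence (340/450 nm) read at 0 and 15 min.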"}}, "note": "Results filed as inconclusive are left out. Unmarked numbers belong to inactive results. Active and inactive are the calls of the source. The call rests on the fitted dose curve; in most records, active means well fitted curve in the direction sought with a large enough effect; inconclusive means small, poorly fitted or top-dose-only effect, or another doubt; inactive means no such curve, though single readings can be large; an effect the other way counts as inactive or inconclusive."}
{"smiles": "O=S(=O)(c1cccc(Cl)c1)n1c(/C=C/c2ccccc2Cl)nc2ccccc21", "values": [{"measurement": "Potency", "setting": "[1]", "value": "6.76 µM (active)"}]}
{"smiles": "COc1cccc(NC(=O)CN(CCc2ccccc2)S(=O)(=O)c2ccc(Cl)cc2)c1", "values": [{"measurement": "Potency", "setting": "[1]", "value": "8.51 µM (active)"}]}
{"smiles": "O=C(Nc1nc2c(s1)CCCC2)c1ccccc1F", "values": [{"measurement": "Potency", "setting": "[1]", "value": "39.8 µM (active)"}]}
{"smiles": "COC(=O)c1ccc(NC(=O)CSc2nc3ccc(OC)cc3[nH]2)cc1", "values": [{"measurement": "Potency", "setting": "[1]", "value": "inactive"}]}
{"smiles": "COc1cc2c(NC3CCN(C(C)C)CC3)nc(N3CCCCCC3)nc2cc1OCCCN1CCCC1", "values": [{"measurement": "Potency", "setting": "[1]", "value": "30.8 µM (active)"}]}
{"smiles": "COc1cc2c(NC3CCN(C(C)C)CC3)nc(N3CCCN(c4ccccc4)CC3)nc2cc1OCCCN1CCCC1", "values": [{"measurement": "Potency", "setting": "[1]", "value": "55.5 µM (active)"}]}
{"smiles": "COc1ccc(C(=O)Nc2noc3ccccc23)cc1", "values": [{"measurement": "Potency", "setting": "[1]", "value": "39.8 µM (active)"}]}
{"smiles": "CCCOc1ccccc1C(=O)Nc1nc2c(s1)CCCC2", "values": [{"measurement": "Potency", "setting": "[1]", "value": "inactive"}]}
{"smiles": "Cc1cn(C2C[C@H](O)[C@@H](CO)O2)c(=O)[nH]c1=O", "note": "(stereo partly drawn)", "values": [{"measurement": "Potency", "setting": "[2]", "value": "inactive"}, {"measurement": "Potency", "setting": "[3]", "value": "inactive"}]}
{"smiles": "COc1cc2c(NC3CCN(C(C)C)CC3)nc(N3CCCN(CC4CCCCC4)CC3)nc2cc1OCCCN1CCCC1", "values": [{"measurement": "Potency", "setting": "[1]", "value": "34.5 µM (active)"}]}
{"smiles": "Cc1cccc2nc(-c3ccc(Cl)s3)c(Nc3ccc4c(c3)OCCO4)n12", "values": [{"measurement": "Potency", "setting": "[1]", "value": "3.25 µM (active)"}]}
{"smiles": "COCCCNC(=O)CSc1c2c(nc3ccc(Cl)cc13)CCCC2", "values": [{"measurement": "Potency", "setting": "[1]", "value": "inactive"}]}
{"smiles": "CC(=O)NCCNc1cc(Cl)nn2c(-c3cccc(S(=O)(=O)N(C)C)c3)c(C)nc12", "values": [{"measurement": "Potency", "setting": "[2]", "value": "7.31 µM (active)"}, {"measurement": "Potency", "setting": "[3]", "value": "4.61 µM (active)"}]}
{"smiles": "Cc1ccc(C)n1-c1cccc(C(=O)O)c1", "values": [{"measurement": "Potency", "setting": "[1]", "value": "6.02 µM (active)"}]}
{"smiles": "O=C1NC(=O)/C(=C\\c2ccc(-c3ccc(F)cc3O)o2)S1", "values": [{"measurement": "Potency", "setting": "[2]", "value": "13 µM (active)"}, {"measurement": "Potency", "setting": "[3]", "value": "11.6 µM (active)"}]}
{"smiles": "Cc1ccc(-n2ncc3c(NCCCN(C)C)ncnc32)cc1Cl", "values": [{"measurement": "Potency", "setting": "[1]", "value": "39.8 µM (active)"}]}
{"smiles": "Cc1cccc(-n2cnc3cc(C(=O)NC4CCCC4)ccc32)c1", "values": [{"measurement": "Potency", "setting": "[1]", "value": "39.8 µM (active)"}]}
{"smiles": "Cc1ccc(/C=C/c2nc3ccccc3[nH]2)cc1", "values": [{"measurement": "Potency", "setting": "[1]", "value": "6.49 µM (active)"}]}
{"smiles": "COc1c/c(=C2\\C=c3ccccc3=N2)[nH]/c1=C/c1[nH]c(C)cc1C", "values": [{"measurement": "Potency", "setting": "[1]", "value": "35 µM (active)"}, {"measurement": "Potency", "setting": "[4]", "value": "inactive"}]}
